{"source": "PubChem BioAssay (NCI)", "tested_on": "MDA-MB-468 breast", "test": "NCI-60 one-dose screen, 48 h (100 = growth as untreated, 0 = no growth, -100 = all killed)", "settings": "10 µM unless noted", "note": "Where “and” joins values, the source holds several entries; their conditions need not be identical. Equal entries are not always repeated. This is part of a sample that, as a whole, favours compounds with a hit. Of some 83,000 tested, about 20% had one in any assay.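 Method: cells in 96-well plates; compound added at one concentration; 48 h incubation; percent growth measured; values under 10 scored active.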 Unmarked numbers belong to inactive results. Calls of active or inactive are those of the source.", "data": [{"smiles": "CN1COc2ccc3ccccc3c2C1", "values": [{"measurement": "growth", "result": 111, "unit": "%"}]}, {"smiles": "N#Cc1nc(-c2ccccc2)oc1S(=O)(=O)N1CCCCC1", "values": [{"measurement": "growth", "result": 21.8, "unit": "%"}]}, {"smiles": "Cc1[nH]n(-c2ccccc2)c2nc3nncc3c(-c3ccc(Cl)cc3)c12", "values": [{"measurement": "growth", "result": 95.1, "unit": "%"}]}, {"smiles": "COc1ccc(-c2cc(C(=O)Nc3nc4cc(C)c(C)cc4s3)nc3cc(-c4ccccc4)nn23)cc1OC", "values": [{"measurement": "growth", "result": 109, "unit": "%"}]}, {"smiles": "Cc1nc2sc(C(=O)Nc3cccc(Cl)c3C)c(N)c2cc1C(=O)/C=C/c1ccccc1", "values": [{"measurement": "growth", "result": "4.69% (active)"}]}, {"smiles": "COc1cc(Cn2cc3c(c2)-c2oncc2CC3)cc(OC)c1OC", "values": [{"measurement": "growth", "result": "-17.1% (active)"}]}, {"smiles": "CCCCCCCCCC(=O)Oc1ccc(/C(=C(/C)c2ccccc2)c2ccc(OCCN3CCCC3)cc2)cc1", "values": [{"measurement": "growth", "result": "-29.4% (active)"}]}, {"smiles": "O=S(=O)(O)c1cc(O)c2c(N=Cc3ccccc3O)c(S(=O)(=O)O)ccc2c1", "values": [{"measurement": "growth", "result": 101, "unit": "%"}]}, {"smiles": "CC(C)n1c2ccc(Br)cc2c2c3c(c4c5ccccc5ccc4c21)C(=O)NC3=O", "values": [{"measurement": "growth", "result": 93.5, "unit": "%"}]}, {"smiles": "CCCCN(CCCC)CC(CN(CC)CC)OC(=O)Nc1ccccc1", "note": "(stereo not given)", "values": [{"measurement": "growth", "result": 90, "unit": "%"}]}, {"smiles": "CCOC(=O)c1csc(N)n1", "values": [{"measurement": "growth", "result": "95.6% and 91.5%"}]}, {"smiles": "CCOc1cc(CCNS(=O)(=O)c2ccc(C)cc2)c(C(C)=O)cc1OCC", "values": [{"measurement": "growth", "result": "67.1% [100 µM]"}]}, {"smiles": "CN1CCN(Cc2ccc(NC(=O)c3cncc(C#Cc4c(N)ncc5ccc(F)cc45)c3)cc2C(F)(F)F)CC1", "values": [{"measurement": "growth", "result": 54.3, "unit": "%"}]}, {"smiles": "CCOC(=O)C1CSC(C)(C(=O)OCC)N1", "note": "(stereo not given)", "values": [{"measurement": "growth", "result": 105, "unit": "%"}]}, {"smiles": "O=C(/C(=C/c1ccc([N+](=O)[O-])cc1)SCc1ccc(Cl)cc1)c1ccc(F)cc1", "values": [{"measurement": "growth", "result": 77.2, "unit": "%"}]}]}
